# Experimental data: PubChem BioAssay (EPA / NIEHS)
# Several values for one entry are separate records, joined by “and”; a condition that tells them apart may be missing. Identical values can stand only once. Results filed as inconclusive are left out. More than one record can exist for a structure, and the calls need not agree. Activity calls are given as the source filed them. How the source made its calls: active means hit-call score of the fitted dose curve at least 0.9, where 1 is the maximum; inconclusive means response in the unintended direction; inactive means score below 0.9.
# Columns and labels:
# [1] = ATG_XTT_Cytotoxicity: Cytotoxicity Assessment in the Attagene TRANS-FACTORIAL HepG2 Assay (AID 2283584);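 on AC50: cells exposed to compound for 24 h before reading; active means loss of viability signal versus DMSO baseline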
# How it was run: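 Cells: human HepG2, transiently transfected with MRTU reporter constructs. Exposure 24 h. Readout: XTT, cell number. Baseline/neg ctrl DMSO; loss-of-signal scored.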
# [2] = TOX21_p53_BLA_p2_viability: Viability Assessment in the Tox21 HCT-116 p53 Agonism Beta-lactamase Assay, Phase 2 (AID 2283591);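 further: compound exposure lasted 16 h at 37 °C; actives lower the ATP signal meaning cytotoxicity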
# How it was run: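 Cytotoxicity readout: CellTiter-Glo ATP luminescence, 30 min at room temperature, after the beta-lactamase read. Cells were HCT116 exposed 16 h at 37C to compounds pin-transferred at 217-fold dilution from DMSO stocks.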
# [3] = target: Cellular tumor antigen p53 (Homo sapiens) (UniProt P04637); assay: TOX21_p53_BLA_p2_ratio: Tox21 HCT-116 p53 Agonism Beta-lactamase Assay, Ratio, Phase 2 (AID 2283592)
# How it was run: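 Plated HCT116 p53-bla cells (4000/well) received compound after 5 h, then 16 h at 37C/5% CO2. CCF4-AM added, 2 h RT. Ratio of 460 to 530 nm emission taken as the p53 reporter signal.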
# [4] = TOX21_p53_BLA_p3_viability: Viability Assessment in the Tox21 HCT-116 p53 Agonism Beta-lactamase Assay, Phase 3 (AID 2283593);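 further: cells exposed to compound for 16 h before reading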
# How it was run: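 Cellular ATP was quantified by CellTiter-Glo luminescence, read after 30 min at room temperature. Beforehand, HCT116 cells (4000/well) received compound 5 h post-seeding, 217-fold diluted from DMSO, then incubated 16 h at 37C.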
# [5] = target: Cellular tumor antigen p53 (Homo sapiens) (UniProt P04637); assay: TOX21_p53_BLA_p3_ratio: Tox21 HCT-116 p53 Agonism Beta-lactamase Assay, Ratio, Phase 3 (AID 2283596)
# How it was run: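 Cells were seeded at 4000/well, rested 5 h at 37C, then dosed with DMSO compound solutions (217-fold dilution) for 16 h. CCF4-AM substrate was loaded for 2 h at room temperature, and the 460/530 nm emission ratio was fitted for gain of signal versus DMSO.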
# [6] = TOX21_p53_BLA_p4_viability: Viability Assessment in the Tox21 HCT-116 p53 Agonism Beta-lactamase Assay, Phase 4 (AID 2283597);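 further: hits lower the luminescence signal meaning cytotoxicity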
# How it was run: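 Readout: ATP luminescence (CellTiter-Glo), measured 30 min after reagent addition at RT. The reagent followed a 2 h CCF4-AM incubation, and the cells had been exposed to compound for 16 h at 37C.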
# [7] = target: Cellular tumor antigen p53 (Homo sapiens) (UniProt P04637); assay: TOX21_p53_BLA_p5_ratio: Tox21 HCT-116 p53 Agonism Beta-lactamase Assay, Ratio, Phase 5 (AID 2283599)
# How it was run: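 Beta-lactamase reporter ratio (blue 460 nm over green 530 nm, 405 nm excitation) after 2 h CCF4-AM loading, in HCT-116 cells exposed 16 h at 37 C to compounds pinned at 217-fold dilution. Increases relative to DMSO baseline scored.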
# [8] = TOX21_p53_BLA_p5_viability: Viability Assessment in the Tox21 HCT-116 p53 Agonism Beta-lactamase Assay, Phase 5 (AID 2283600)
# How it was run: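 Workflow: seed 4000 cells per well, wait 5 h, add compounds (DMSO, 217-fold dilution), incubate 16 h, load CCF4-AM 2 h, add CellTiter-Glo, read luminescence after 30 min.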
# [9] = target: Cellular tumor antigen p53 (Homo sapiens) (UniProt P04637); assay: TOX21_p53_BLA_p4_ratio: Tox21 HCT-116 p53 Agonism Beta-lactamase Assay, Ratio, Phase 4 (AID 2283601)
# How it was run: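 Signal is the blue/green (460nm/530nm) ratio of cleaved versus uncleaved CCF4-AM substrate, read after 2 h substrate loading. Cells were HCT116 carrying the p53-responsive beta-lactamase reporter, dosed 16 h at 37C, 5% CO2; CellTiter-Glo measured in parallel.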
# Sequence of Cellular tumor antigen p53 (Homo sapiens) (P04637 whole entry, looked up): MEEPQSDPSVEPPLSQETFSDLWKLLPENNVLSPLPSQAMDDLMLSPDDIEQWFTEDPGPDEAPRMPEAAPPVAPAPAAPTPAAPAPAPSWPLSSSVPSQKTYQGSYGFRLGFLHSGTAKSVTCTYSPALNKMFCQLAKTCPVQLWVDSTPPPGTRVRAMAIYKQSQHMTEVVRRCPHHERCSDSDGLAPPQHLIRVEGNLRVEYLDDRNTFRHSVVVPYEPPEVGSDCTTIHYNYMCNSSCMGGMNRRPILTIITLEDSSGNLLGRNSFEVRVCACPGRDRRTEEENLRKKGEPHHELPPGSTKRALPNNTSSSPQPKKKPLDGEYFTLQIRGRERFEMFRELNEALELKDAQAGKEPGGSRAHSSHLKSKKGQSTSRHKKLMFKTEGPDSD
smiles,measurement,setting,value
CC1C2CC(CC2C2CCCC(O)C2)C1(C)C (centres undefined),outcome,[1],inactive
same,outcome,[2],inactive
same,outcome,[3],inactive
same,outcome,[4],inactive
same,outcome,[5],inactive
same,outcome,[6],inactive
same,outcome,[7],inactive
same,outcome,[8],inactive
same,outcome,[9],inactive
CCN(CCC#N)c1ccc(N=Nc2ccc([N+](=O)[O-])cc2)cc1,outcome,[1],inactive
CN(C)c1ccncc1,outcome,[1],inactive
Brc1ccc(Br)c(Br)c1,outcome,[1],inactive
same,outcome,[2],inactive
same,outcome,[3],inactive
same,outcome,[4],inactive
same,outcome,[5],inactive
same,outcome,[6],inactive
same,outcome,[7],inactive
same,outcome,[8],inactive
same,outcome,[9],inactive
Clc1ccc(C(c2ccccc2Cl)C(Cl)Cl)cc1 (centres undefined),AC50,[1],148 µM (active)
same,outcome,[1],inactive
same,AC50,[3],83.3 µM (active) and 39.1 µM (active)
same,AC50,[4],67.7 µM (active) and 31.2 µM (active)
same,AC50,[5],55.9 µM (active) and 37.2 µM (active)
same,AC50,[6],64.3 µM (active) and 25.8 µM (active)
same,AC50,[7],83.4 µM (active) and 42.3 µM (active)
same,AC50,[8],72.7 µM (active) and 35.9 µM (active)
same,AC50,[9],82.4 µM (active) and 36.6 µM (active)
CC1(C)O[C@@H]2C[C@H]3[C@@H]4CCC5=CC(=O)C=C[C@]5(C)[C@@]4(F)[C@@H](O)C[C@]3(C)[C@]2(C(=O)CO)O1,outcome,[1],inactive
same,outcome,[2],inactive
same,outcome,[3],inactive
same,outcome,[4],inactive
same,outcome,[5],inactive
same,outcome,[6],inactive
same,outcome,[7],inactive
same,outcome,[8],inactive
same,outcome,[9],inactive
N[C@@H](Cc1cc(I)c(Oc2cc(I)c(O)c(I)c2)c(I)c1)C(=O)O,outcome,[1],inactive
same,outcome,[2],inactive
same,AC50,[3],43.6 µM (active)
same,outcome,[3],inactive
same,outcome,[4],inactive
same,outcome,[5],inactive
same,AC50,[6],37 µM (active)
same,outcome,[6],inactive
same,AC50,[7],39.3 µM (active)
same,outcome,[8],inactive
same,AC50,[9],39.8 µM (active)
same,outcome,[9],inactive
CC(C)(C)C1=CC(=O)C(C(C)(C)C)=CC1=O,outcome,[1],inactive
CC/C=C\CC/C=C/CO,outcome,[1],inactive
CCCCCCCCCC(=O)OC,outcome,[1],inactive
CC(=O)O[C@@H]1C[C@@H]2CC[C@@]1(C)C2(C)C,outcome,[1],inactive
O=C(O)CNc1ccccc1,outcome,[1],inactive
same,outcome,[2],inactive
same,outcome,[3],inactive
same,outcome,[4],inactive
same,outcome,[5],inactive
same,outcome,[7],inactive
same,outcome,[8],inactive
same,outcome,[9],inactive
O=CCc1ccccc1,outcome,[1],inactive
same,outcome,[2],inactive
same,outcome,[3],inactive
same,outcome,[4],inactive
same,outcome,[5],inactive
same,outcome,[6],inactive
same,outcome,[8],inactive
same,outcome,[9],inactive
O=C(O)CCCCCCCCC(=O)O,outcome,[1],inactive
same,outcome,[2],inactive
same,outcome,[3],inactive
same,outcome,[4],inactive
same,outcome,[5],inactive
same,outcome,[6],inactive
same,outcome,[7],inactive
same,outcome,[8],inactive
same,outcome,[9],inactive
Cc1ncc[nH]1,outcome,[1],inactive
same,outcome,[2],inactive
same,outcome,[3],inactive
same,outcome,[4],inactive
same,outcome,[5],inactive
same,outcome,[6],inactive
same,outcome,[7],inactive
same,outcome,[9],inactive
CCO/C=C1\N=C(c2ccccc2)OC1=O,outcome,[1],inactive
same,outcome,[2],inactive
same,outcome,[3],inactive
same,outcome,[4],inactive
same,outcome,[5],inactive
same,outcome,[6],inactive
same,outcome,[7],inactive
same,outcome,[9],inactive
COC(=O)c1ccc(OC)cc1,outcome,[1],inactive
same,outcome,[2],inactive
same,outcome,[3],inactive
same,outcome,[4],inactive
same,outcome,[5],inactive
same,outcome,[6],inactive
same,outcome,[7],inactive
same,outcome,[9],inactive
IC(I)I,outcome,[1],inactive
same,outcome,[2],inactive
same,outcome,[3],inactive
same,outcome,[4],inactive
same,outcome,[5],inactive
same,outcome,[6],inactive
same,outcome,[7],inactive
same,outcome,[8],inactive
same,outcome,[9],inactive
COCCOC(=O)c1ccccc1C(=O)OCCOC,outcome,[1],inactive
same,outcome,[2],inactive
same,outcome,[3],inactive
same,outcome,[4],inactive
same,outcome,[5],inactive
same,outcome,[6],inactive
same,outcome,[7],inactive
same,outcome,[8],inactive
same,outcome,[9],inactive
C=C(CC(=O)O)C(=O)O,outcome,[1],inactive
same,outcome,[2],inactive
same,outcome,[3],inactive
same,outcome,[4],inactive
same,outcome,[5],inactive
same,outcome,[6],inactive
same,outcome,[7],inactive
same,outcome,[8],inactive
same,outcome,[9],inactive
CCC(C)c1cc([N+](=O)[O-])cc([N+](=O)[O-])c1OC(=O)OC(C)C (centres undefined),outcome,[1],inactive
same,outcome,[2],inactive
same,AC50,[3],7.55 µM (active)
same,outcome,[4],inactive
same,AC50,[5],35.3 µM (active)
same,outcome,[6],inactive
same,AC50,[7],36.9 µM (active)
same,outcome,[8],inactive
same,outcome,[9],inactive
CCCCCc1ccco1,outcome,[1],inactive
same,outcome,[2],inactive
same,outcome,[3],inactive
same,AC50,[4],58 µM (active)
same,outcome,[5],inactive
same,outcome,[6],inactive
same,outcome,[7],inactive
same,outcome,[8],inactive
same,outcome,[9],inactive
OCCOCCN1CCN(C2=Nc3ccccc3Sc3ccccc32)CC1,outcome,[1],inactive
same,outcome,[2],inactive
same,outcome,[3],inactive
same,outcome,[4],inactive
same,outcome,[5],inactive
same,outcome,[6],inactive
same,outcome,[7],inactive
same,outcome,[8],inactive
same,outcome,[9],inactive
Cc1ccc(-c2ccccc2)cc1,outcome,[1],inactive
same,outcome,[2],inactive
same,outcome,[3],inactive
same,outcome,[4],inactive
same,outcome,[5],inactive
same,outcome,[7],inactive
same,outcome,[8],inactive
NCCNc1cccc2ccccc12,outcome,[1],inactive
same,outcome,[2],inactive
same,outcome,[3],inactive
same,outcome,[4],inactive
same,outcome,[5],inactive
same,outcome,[6],inactive
same,outcome,[7],inactive
same,outcome,[8],inactive
same,outcome,[9],inactive
CCOC(=O)C1OC1c1ccccc1 (centres undefined),outcome,[1],inactive
same,outcome,[2],inactive
same,outcome,[3],inactive
same,outcome,[4],inactive
same,outcome,[5],inactive
same,outcome,[7],inactive
same,outcome,[8],inactive
same,outcome,[9],inactive
CCCCN(CCCC)C(=O)N(CCCC)CCCC,outcome,[1],inactive
same,outcome,[2],inactive
same,outcome,[3],inactive
same,outcome,[4],inactive
same,outcome,[5],inactive
same,outcome,[7],inactive
same,outcome,[8],inactive
same,outcome,[9],inactive
